Screens from PubChem BioAssay.
SRC2 inh = human SRC2 (NCOA2) inhibition; HEK293 GAL4-SRC2 luciferase reporter, luminescence; inhibition, % at 9 µM; 370,000 tested, 0.17% active;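 active means inhibition above the mean inhibition of all tested compounds plus 3 SD, set per campaign, cut at about 52% in these data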;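 further: 0% = DMSO treated cells and 100% = cells given Gossypol at 36 µM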
SRC1 inh = human NCOA1 inhibition | HEK293 GAL4-SRC1 luciferase reporter, luminescence | Q15788 | AID 588354 | inhibition, % at 3.6 µM | 360,000 tested, 0.12% active;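 active means inhibition above the campaign mean plus 3 SD, with each screening campaign given its own cutoff, cut at about 60% in these data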;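 further: 0% = DMSO treated cells and 100% = gossypol at 36 µM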
COUP-TFII inh = blocks human COUP-TFII nuclear receptor. P24468. HEK293T NGFI-A luciferase reporter, luminescence. inhibition, % at 8.6 µM. 370,000 tested, 0.7% active. AID 686940;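 active means inhibition above a per-plate cutoff, mean inhibition of test wells between control levels plus 3 SD, cut at about 38% in these data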;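 further: cells cotransfected with COUP-TFII expression vector driving the NGFI-A reporter; 0% = median of COUP-TF2 test wells and 100% = reporter-only cells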
LRH-1 inv ag = NR5A2 inverse agonism in reporter assay | O00482 | 360,000 tested, 0.13% active | inhibition, % at 3.6 µM | HEK293T StAR-luciferase reporter, LRH-1 transfected, 24 h;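 active means inhibition above the mean inhibition of all tested compounds plus 3 SD, cut at about 73% in these data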;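 further: 0% = DMSO wells and 100% = reporter-only cells lacking LRH-1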
SRC3 inh = inhibitors of human steroid receptor coactivator 3 (SRC3); HEK293 GAL4-SRC3 luciferase reporter, luminescence; AID 588352; 360,000 tested, 0.17% active; inhibition, % at 3.6 µM;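 active means inhibition above a per-campaign cutoff, the mean of all compounds plus 3 SD, cut at about 60% in these data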;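 further: 0% = DMSO-treated cells and 100% = gossypol-treated cells at 36 µM; higher means less SRC3-driven luciferase light from the GAL4 reporter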
GalR3 antagonist = blocks the human galanin receptor 3. O60755. HEK293 GalR3-CNG cAMP membrane potential fluorescence; galR3 body fused to GalR1 C-terminus. inhibition, % at 3 µM. 360,000 tested, 0.44% active. AID 651719;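 active means inhibition above the screen-wide average plus 3 SD, cut at about 13% in these data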;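 further: forskolin and galanin both at EC90 stimulate the cells; cAMP rise reported by CNG channel membrane potential dye signal; 0% = forskolin plus galanin with DMSO and 100% = forskolin alone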
Target sequence (O60755 1-299 limits assumed): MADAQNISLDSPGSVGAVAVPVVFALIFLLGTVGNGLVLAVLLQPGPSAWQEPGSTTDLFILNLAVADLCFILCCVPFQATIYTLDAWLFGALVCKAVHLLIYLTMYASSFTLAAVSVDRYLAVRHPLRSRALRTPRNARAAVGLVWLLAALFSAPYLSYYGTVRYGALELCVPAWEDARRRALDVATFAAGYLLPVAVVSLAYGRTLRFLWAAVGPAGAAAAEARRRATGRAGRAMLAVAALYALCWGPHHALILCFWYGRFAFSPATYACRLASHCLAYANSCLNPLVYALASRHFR
GalR3 antag conf = GalR3 (human) antagonism, confirmation | shares compounds with GalR3 antagonist | HEK293 GalR3 CNG cAMP biosensor, membrane potential fluorescence; galR3 fused to GalR1 carboxy tail; challenged with forskolin and galanin at EC90 | inhibition, % at 3 µM | 1,600 tested, 59% active | AID 652245;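 active means inhibition above the primary screen's cutoff, the mean inhibition of all screened compounds plus 3 SD, cut at about 13% in these data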;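 further: 0% = forskolin plus galanin and 100% = forskolin alone with DMSO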
HEK-CNG parental = counter-screen for GalR3 antagonists: nonspecific agonists in parental HEK-CNG cells; shares compounds with GalR3 antagonist; HEK293-CNG parental cells, cAMP membrane potential fluorescence; normalised: DMSO wells 0%, forskolin wells 100%; AID 652268; activation, % at 3 µM; 1,600 tested, 10% active; in the data active means activation above about 1.3%
Starred values were filed as active, the others as inactive. Compounds with a hit are over-represented: about 1.1% of the library has one in this group of screens.

How did O=C(OC12CCCN(C1)/C(=C/c1cccc(Cl)c1)C2)c1ccc(Cl)cc1 (stereo not drawn) do in these assays?
SRC2 inh: -4; COUP-TFII inh: 3

What do the screens show for `COc1ccc(-c2ncn(CCc3ccccc3OC)c2CC(C)C)cc1`?
SRC2 inh: -2; COUP-TFII inh: 30; GalR3 antagonist: -7

How did CCCN(CC(=O)Nc1ccc(Cl)cc1Cl)Cc1cc(=O)n2ccsc2n1 do in these assays?
SRC2 inh: -6; SRC1 inh: -36; COUP-TFII inh: 12; LRH-1 inv ag: -16; SRC3 inh: 9; GalR3 antagonist: 17*; GalR3 antag conf: 24*; HEK-CNG parental: 0

How did N#C/C(=C\c1ccccc1)C(=O)Nc1nncs1 do in these assays?
SRC2 inh: 5; SRC1 inh: 3; COUP-TFII inh: 8; LRH-1 inv ag: 1; SRC3 inh: 0; GalR3 antagonist: 16*; GalR3 antag conf: 9; HEK-CNG parental: 0

Results for FC(F)(F)c1cc(-c2ccccc2)nc(N2CCCCCC2)n1 ?
SRC2 inh: 10; SRC1 inh: -16; COUP-TFII inh: 1; LRH-1 inv ag: 2; SRC3 inh: 3; GalR3 antagonist: 15*; GalR3 antag conf: 3; HEK-CNG parental: 0

How did C[C@@H]1CN([C@@H](C)CO)C(=O)CCCn2cc(nn2)CO[C@H]1CN(C)C(=O)C1CCCCC1 do in these assays?
SRC2 inh: -11; COUP-TFII inh: 9; GalR3 antagonist: -5

Results for COC(=O)c1cc(C)oc1C ?
SRC2 inh: -21; COUP-TFII inh: -11

How did CCOC(=O)CSc1nc(N)c(C#N)c(-c2cccs2)c1C#N do in these assays?
SRC2 inh: -21; SRC1 inh: 9; COUP-TFII inh: 4; LRH-1 inv ag: 0; SRC3 inh: -5; GalR3 antagonist: -4

What do the screens show for `CN(C)c1ccc(NC(=S)OC2CCC23CCC(c2ccccc2)CC3)cc1` (stereo not drawn)?
SRC2 inh: 11; COUP-TFII inh: -4

Results for CCOC(=O)c1oc2c(c1C)C(=O)CCC2 ?
SRC2 inh: -6; SRC1 inh: -23; COUP-TFII inh: -4; LRH-1 inv ag: -8; SRC3 inh: 2; GalR3 antagonist: -11

How did CCCCCCCCCCCCCCCC[n+]1ccc(C(N)=O)cc1 do in these assays?
SRC2 inh: 14; SRC1 inh: -3; COUP-TFII inh: 16; LRH-1 inv ag: 13; SRC3 inh: 18; GalR3 antagonist: -8

Results for O=C(Nc1ccc(F)cc1)OC1CC2CC1[C@H]1CCCCN1[C@H]2Cc1ccccc1 (stereo partly drawn) ?
SRC2 inh: -10; COUP-TFII inh: 5

What do the screens show for `Cn1c(CNc2ccccc2F)nc2ccccc21`?
COUP-TFII inh: -46

Results for O=C(O)c1ccc(NC(=S)NC(=O)c2ccc(-c3ccc(Br)cc3)o2)cc1 ?
SRC2 inh: 5; SRC1 inh: -3; COUP-TFII inh: -5; LRH-1 inv ag: 10; SRC3 inh: -26; GalR3 antagonist: 13*; GalR3 antag conf: -19; HEK-CNG parental: 1.7*

Results for COCCOC(=O)c1c(NC(=O)CN2c3ccccc3CC2C)sc(C(N)=O)c1C (stereo not drawn) ?
SRC2 inh: 15; SRC1 inh: 8; COUP-TFII inh: 21; LRH-1 inv ag: -14; SRC3 inh: -6; GalR3 antagonist: 17*; GalR3 antag conf: 10; HEK-CNG parental: 1

What do the screens show for `CC(COc1ccc([N+](=O)[O-])cc1Cl)CN1CCC(C(O)(c2ccccc2)c2ccccc2)CC1` (stereo not drawn)?
SRC2 inh: 19; COUP-TFII inh: -6

How did Cc1cc(NC(=O)/C=C/c2ccccc2)c(C(C)C)cc1O do in these assays?
SRC2 inh: -27; SRC1 inh: -15; COUP-TFII inh: 4; LRH-1 inv ag: -3; SRC3 inh: 9; GalR3 antagonist: 19*; GalR3 antag conf: 23*; HEK-CNG parental: 0

What do the screens show for `Cc1cc(C)cc(Nc2c3c(nc4ncnn24)CCC3)c1`?
SRC2 inh: 18; SRC1 inh: 7; COUP-TFII inh: 5; LRH-1 inv ag: -12; SRC3 inh: -22; GalR3 antagonist: 13*; GalR3 antag conf: -8; HEK-CNG parental: 1.6*

Results for Cc1cccc(-n2c(Cn3nc(C)c([N+](=O)[O-])c3C)n[nH]c2=S)c1 ?
SRC2 inh: -4; SRC1 inh: -1; COUP-TFII inh: -18; LRH-1 inv ag: -1; SRC3 inh: -14; GalR3 antagonist: 17*; GalR3 antag conf: 5; HEK-CNG parental: 0

How did Cc1ccc(-c2cc(-c3nnc(SCC(=O)N4CCOCC4)n3N)[nH]n2)cc1 do in these assays?
SRC2 inh: -28; COUP-TFII inh: -15

Results for Cc1nnc(SCc2nc3scc(-c4ccccc4)c3c(=O)[nH]2)s1 ?
SRC2 inh: -2; SRC1 inh: -13; COUP-TFII inh: -14; LRH-1 inv ag: 6; SRC3 inh: -7; GalR3 antagonist: 14*; GalR3 antag conf: 5; HEK-CNG parental: 1

Results for CCN(CC)Cc1c(O)ccc2c([N+](=O)[O-])c(C)n(-c3ccc(OC)cc3)c12 ?
SRC2 inh: 47; SRC1 inh: 61*; COUP-TFII inh: 33; LRH-1 inv ag: 24; SRC3 inh: 49; GalR3 antagonist: -4

How did COc1ccc(-c2cc(N)n(S(=O)(=O)c3c(F)c(F)c(F)c(F)c3F)n2)cc1OC do in these assays?
SRC2 inh: -48; SRC1 inh: -16; COUP-TFII inh: -16; LRH-1 inv ag: -16; SRC3 inh: -43; GalR3 antagonist: 54*; GalR3 antag conf: 60*; HEK-CNG parental: 1
